Sampled rows, rich in hits. Any-hit rate of the full collection: about 2%.
TCR CD3 inh = inhibitors of human TCR-CD3 interaction, primary screen, biochemical, fluorescence, TAMRA-labeled TCR probe. 0.37% of 360,000 active. inhibition, % at 9.4 µM. AID 651800, 2012; in the data active means inhibition above about 19%;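 further: recombinant mutant TCR 2C K166C tagged with TAMRA read by polarization; 0% = receptor in buffer alone and 100% = receptor with positive control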
UHRF1 MBD2 ctr = UHRF1 methylated DNA binding inhibitors, primary screen, counter-screen for MBD2 inhibitor project, biochemical, TR-FRET, human UHRF1, single concentration; 0.75% of 370,000 active; UHRF1 binding to methylated oligo; inhibition, % at 4.4 µM; E3 ubiquitin-protein ligase UHRF1 (Homo sapiens), Q96T88; AID 687016, 2013; in the data active means inhibition above about 21%;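 further: UHRF1 SRA domain binding a hemimethylated CpG hairpin DNA probe; 0% = median of test compound wells and 100% = reference inhibitor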
Rin1-Abl PPI inh = inhibitors of Rin1-Abl protein binding, primary screen, biochemical, TR-FRET. Tyrosine-protein kinase ABL1 (Homo sapiens) + Ras and Rab interactor 1 (Homo sapiens), …. inhibition, % at 7.35 µM. 0.4% of 360,000 active. AID 588664, 2011; in the data active means inhibition above about 5%, passing the limit was not always enough
MBD2 DNA inh = inhibitors of MBD2 binding to methylated DNA, primary screen, biochemical, TR-FRET, DNA-binding domain, human; Methyl-CpG-binding domain protein 2 (Homo sapiens), Q9UBB5; MBD2 binding to methylated oligonucleotide; inhibition, % at 4.4 µM; 0.31% of 370,000 active; in the data active means inhibition above about 13%
Target sequence (Q9UBB5 whole entry, looked up, the tested form may be a part): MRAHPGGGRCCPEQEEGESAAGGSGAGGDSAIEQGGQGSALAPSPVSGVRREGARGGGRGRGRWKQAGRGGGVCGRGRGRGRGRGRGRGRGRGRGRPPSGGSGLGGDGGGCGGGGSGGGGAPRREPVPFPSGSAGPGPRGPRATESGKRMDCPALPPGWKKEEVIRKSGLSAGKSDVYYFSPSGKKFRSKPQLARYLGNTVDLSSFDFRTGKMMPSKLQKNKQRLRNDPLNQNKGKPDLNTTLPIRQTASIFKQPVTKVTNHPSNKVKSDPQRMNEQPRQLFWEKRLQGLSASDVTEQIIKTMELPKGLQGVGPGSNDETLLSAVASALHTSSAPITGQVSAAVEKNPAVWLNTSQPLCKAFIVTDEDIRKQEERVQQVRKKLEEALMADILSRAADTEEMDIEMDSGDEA
LEDGF integ inh = blockers of LEDGF/p75-dependent integrase strand transfer – biochemical, TR-FRET, high throughput, primary screen; TR-FRET IN-LEDGF/p75 DNA integration, Eu/Cy5; inhibition, % at 3.7 µM; 0.64% of 370,000 active;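 active means inhibition above the screen-wide mean plus 3 SD, cut at about 13% in these data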;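 further: signal is the Cy5 over europium emission ratio at 671 and 618 nm; 0% = plate median of compound wells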
IN multimer up = HIV-1 IN multimer formation enhancers, counter-screen for LEDGF/p75 integration inhibitor project, biochemical, TR-FRET. TR-FRET HIV-1 integrase multimerization. activation, % at 7.7 µM. 17% of 2,000 active. shares compounds with LEDGF integ inh; in the data active means activation above about 8.9%
TR-FRET interf = TR-FRET optical interference artefacts, confirmation, artefact control for LEDGF/p75-dependent integration inhibitor project, biochemical, HIV-1 IN multimerization; 2,000 tested, under 10 active; inhibition, % at 7.7 µM; shares compounds with LEDGF integ inh; TR-FRET optical interference counterscreen;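 active means inhibition above the mean over all tested compounds plus 3 SD, which no compound reached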;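 further: 0% = integrase with antibodies and DMSO and 100% = antibodies without integrase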
IN-LEDGF confirm = inhibitors of HIV-1 IN-LEDGF/p75 DNA integration, confirmation, biochemical, TR-FRET. shares compounds with LEDGF integ inh. TR-FRET LEDGF/p75-dependent HIV-1 integration. inhibition, % at 3.7 µM. 36% of 2,000 active; in the data active means inhibition above about 14%
Starred values were filed as active, the others as inactive.

For CC(=O)N1CCN(c2ccc(NCc3ccc(C)s3)cc2)CC1 the results were TCR CD3 inh -3, UHRF1 MBD2 ctr 0, Rin1-Abl PPI inh -2, MBD2 DNA inh 1, LEDGF integ inh 15*, IN multimer up 6, TR-FRET interf -22 and IN-LEDGF confirm 1.
CC(/C=N/n1c(-c2ccccc2)n[nH]c1=S)=C\c1ccco1 was read as TCR CD3 inh -1, UHRF1 MBD2 ctr -3, Rin1-Abl PPI inh -4, MBD2 DNA inh -3, LEDGF integ inh 16*, IN multimer up 0, TR-FRET interf -2 and IN-LEDGF confirm 10.
Cc1nnc(N/N=C/c2ccc([N+](=O)[O-])cc2)n1N was read as TCR CD3 inh -14, UHRF1 MBD2 ctr 19, Rin1-Abl PPI inh 1, MBD2 DNA inh -2, LEDGF integ inh 79*, IN multimer up 1, TR-FRET interf -4 and IN-LEDGF confirm -3.
O=C(CN1CCCCC1)NNc1nc(-c2ccccc2)c2cc(Br)ccc2n1 was read as TCR CD3 inh 3, UHRF1 MBD2 ctr -3, Rin1-Abl PPI inh 0, MBD2 DNA inh -4, LEDGF integ inh 19*, IN multimer up 1, TR-FRET interf -5 and IN-LEDGF confirm -8.
Screening COCC(=O)NNC(=O)c1ccccc1OC returned TCR CD3 inh 6, UHRF1 MBD2 ctr -1, Rin1-Abl PPI inh 6, MBD2 DNA inh 0 and LEDGF integ inh -1.
Screening CCOC(=O)c1ccc(NC2OC(=O)c3ccccc32)cc1 (stereo not drawn) returned TCR CD3 inh 6, UHRF1 MBD2 ctr -1, Rin1-Abl PPI inh 1, MBD2 DNA inh 0, LEDGF integ inh 20*, IN multimer up -1, TR-FRET interf 2 and IN-LEDGF confirm -6.
Screening CC1(C(=O)NCc2ccco2)Cc2c(-c3cccc(C(F)(F)F)c3)ccnc2O1 (stereo not drawn) returned TCR CD3 inh -4, UHRF1 MBD2 ctr 3, Rin1-Abl PPI inh 2, MBD2 DNA inh 1 and LEDGF integ inh -3.
Screening Cc1nn(-c2ccccc2)c(N2CCCC2)c1/C=N/NC(=O)c1cc2ccccc2cc1O returned TCR CD3 inh 11, UHRF1 MBD2 ctr -5, Rin1-Abl PPI inh -2, MBD2 DNA inh 6, LEDGF integ inh 14*, IN multimer up -1, TR-FRET interf 5 and IN-LEDGF confirm 3.
For Nc1nc2ccc(Cl)cc2cc1C(=O)NC1CC1 the results were TCR CD3 inh 6, UHRF1 MBD2 ctr 6, MBD2 DNA inh -9 and LEDGF integ inh 3.
Screening O=Cc1ccc(OCc2cn(CC(=O)c3ccc(O)cc3)nn2)cc1 returned TCR CD3 inh 4, UHRF1 MBD2 ctr 0, Rin1-Abl PPI inh -4, MBD2 DNA inh -1 and LEDGF integ inh 2.
For C/C=C/C=C/C(=O)[C@@H]1[C@@H]([C@]2(C)OC(=O)C(C)=C2O)[C@H]2/C(=C(O)/C=C/C=C/C)C(=O)[C@]1(C)C(=O)C2(C)O (stereo partly drawn) the results were TCR CD3 inh 0, UHRF1 MBD2 ctr 48*, Rin1-Abl PPI inh 5, MBD2 DNA inh 13, LEDGF integ inh 45*, IN multimer up 5, TR-FRET interf -23 and IN-LEDGF confirm 78*.
Screening NS(=O)(=O)c1ccc(NC(=S)NC(=O)/C=C/c2ccco2)cc1 returned TCR CD3 inh 2, UHRF1 MBD2 ctr 18, Rin1-Abl PPI inh 4, MBD2 DNA inh -5, LEDGF integ inh 33*, IN multimer up 13*, TR-FRET interf -45 and IN-LEDGF confirm 38*.

Bioassay records as filed in PubChem BioAssay.
